The source of these data is PubChem BioAssay (NCI).

The panel holds about 83,000 compounds, 20% with a hit somewhere; the sample as a whole holds those more often.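 The endpoint reported here, percent growth, reads 100 for growth as untreated, 0 for no net growth and -100 for all cells dead.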 Unmarked numbers belong to inactive results. Activity calls are given as the source filed them. Rule for the calls: active = growth percent below 10; inactive = the rest.

Test in all cases: NCI-60 one-dose screen, 48 h (100 = growth as untreated, 0 = no growth, -100 = all killed)
Settings in all cases: 10 µM unless noted

Assay [1] concerns NCI-H23 lung.
Assay [2] has as its system NCI-H226 lung.
Assay [3] relates to NCI-H322M lung.
Assay [4] has as its system HOP-62 NSCLC.
Assay [5] has as its system NCI-H460 lung.
Assay [6] deals with NCI-H522 lung.
For assay [7], the system named is A549/ATCC NSCLC.
The test system of assay [8] is 786-0 renal.
Assay [9] concerns COLO 205 colon.
Assay [10] concerns DU-145 prostate.
Assay [11] has as its system K-562 leukemia.
Assay [12] relates to MALME-3M melanoma.
Assay [13] concerns MDA-MB-231 breast.
The subject of assay [14] is RXF 393 renal.
The subject of assay [15] is SF-268 CNS.
For assay [16], the system named is SF-295 CNS.
The subject of assay [17] is SF-539 CNS.
Assay [18] relates to UACC-257 melanoma.
The subject of assay [19] is M14 melanoma.

`CN1c2ccccc2Sc2cc(C=C(C#N)C#N)ccc21`: the growth in assay [1] was 89.3%; in assay [2], -31.4% (active); in [3], 97.3%; in [4], 90.4%; in assay [5], 97.9%; in assay [6], 91.8%. Moreover, the growth was 98% in assay [7]; 105% in assay [8]; 108% in assay [9]; 110% in [10]; 101% in [11]; 98.3% in [12]. The growth in [13] is 92.3%; in assay [14] it was 92.1%; in [15], 105%; in assay [16] it was 103%; in assay [17], 101%; in assay [18] it was 97.5%. In addition, in assay [19], the growth was 96%.
Consider `CNC(=O)c1cc(Oc2ccc3nc(NC(=O)c4ccc(N5CCOCC5)c(C(F)(F)F)c4)sc3c2)ccn1`, for which the growth in [1] was 78.9%; in assay [2] it was 91.5%; in assay [3], 91.7%; in assay [4], 90.5%; in [5], 68.8%; in assay [6], 77.9%. For the same molecule, the growth is 80.5% in assay [7]; 47.1% in assay [8]; 102% in [9]; 98.2% in assay [10]; 71.9% in assay [11]; 94.2% in [12]. Also, the growth in assay [13] is 84.9%; in [14], -31.3% (active); in assay [15], 92.8%; in assay [16] it was 26.5%; in assay [17], 68.3%; in assay [18], 96.2%. Also, the growth in assay [19] is 85.9%.
Turning to `N#Cc1c(Nc2ccccc2)nn2c(-c3ccc([N+](=O)[O-])cc3)ccnc12`, the growth in assay [1] was 100%; in assay [2] it was 104%; in assay [3], 102%; in [4] it was 109%; in assay [5], 99.3%; in assay [6] it was 94.8%. In addition, the growth is 94.4% in assay [7]; 98.3% in assay [8]; 107% in assay [9]; 109% in assay [10]; 112% in assay [11]; 104% in assay [12]. The growth is 102% in assay [13]; 90.3% in [14]; 100% in assay [15]; 104% in assay [16]; 100% in [17]; 95.3% in [18]. Also, the growth in assay [19] is 106%.
Take `Cn1cc(-c2nc(N)nnc2-c2c[nH]c3ccccc23)c2cc(Br)ccc21`: the growth in [1] was 17%; in assay [2] it was 60.3%; in assay [3] it was 41.9%; in assay [4] it was 45.9%; in assay [5], 12.6%; in assay [6], -2.27% (active). Also, the growth in [7] is 50.8%; in assay [8], 43.5%; in [9], 9.53% (active); in [10] it was 18.6%; in assay [11], 11.6%; in assay [12], 40.8%. Also, the growth in assay [13] was 34.2%; in assay [14], 7.61% (active); in assay [15], 39.6%; in assay [16], -7.74% (active); in assay [17], 6.14% (active); in [18], 72.1%. In addition, the growth in assay [19] was 6.36% (active).
As to `Cc1ccc(N2C(=O)/C(=C/C=C/c3ccco3)SC2=S)cc1`, the growth in assay [1] is 98.9%; in assay [2] it was 102%; in [3], 96.4%; in assay [4] it was 95.9%; in assay [5], 88.9%; in assay [6] it was 81.8%. The growth is 86.3% in assay [7]; 104% in [8]; 94.3% in assay [9]; 100% in assay [10]; 61.2% in [11]; 91.4% in assay [12]. Also, the growth in assay [13] is 94.9%; in [14] it was 74.6%; in assay [15] it was 105%; in [16], 99.1%; in assay [17] it was 101%; in [18], 88.3%. Further, the growth in [19] was 103%.
As for `COCCNc1ccc2ncc(C#Cc3cncc(C(=O)Nc4ccc(CN5CCN(C)CC5)c(C(F)(F)F)c4)c3)n2n1`, the growth was -49.6% (active) in assay [1]; -45.9% (active) in [2]; -23% (active) in assay [3]; -48.3% (active) in [4]; -82.5% (active) in assay [5]; -76.3% (active) in [6]. Further, the growth was 3.12% (active) in assay [7]; -64.1% (active) in [8]; -83.1% (active) in [9]; -32.4% (active) in assay [10]; 1.22% (active) in assay [11]; -69.7% (active) in assay [12]. For the same molecule, the growth in assay [13] was -15% (active); in assay [14], -84.3% (active); in assay [15] it was -55% (active); in assay [16], -13.9% (active); in assay [17], -77% (active); in [18] it was -46.4% (active). Moreover, the growth in assay [19] is -86.2% (active).
Turning to `COc1ccc([C@@H]2[C@@H](O)C(=O)N2c2cc(OC)c(OC)c(OC)c2)cc1F`, the growth was 15.9% in [1]; 36.9% in assay [2]; 52.4% in assay [3]; 28.3% in assay [4]; 2.68% (active) in [5]; -49.6% (active) in assay [6]. Further, the growth in assay [7] was 20.2%; in assay [8] it was 10%; in assay [9], -79.8% (active); in [10] it was 12.3%; in assay [11], 8.16% (active); in assay [12], 64.1%. Also, the growth in assay [13] was 21.3%; in [14], 24.9%; in assay [15], 32%; in assay [16] it was 5.85% (active); in assay [17], -0.902% (active); in [18] it was 58.6%. Further, the growth in [19] is 3.94% (active).
`O=C(CSc1nc2ccccc2c(=O)n1-c1ccccc1)Nc1cccc(C(=O)/C=C/c2ccccc2)c1`: the growth in [1] is 102%; in [2], 83.1%; in assay [3], 102%; in [4] it was 99%; in [5] it was 91.6%; in assay [6] it was 92%. For the same molecule, the growth in [7] was 80.1%; in [8], 98.5%; in assay [9], 106%; in assay [10], 94.8%; in [11], 70.1%; in assay [12], 101%. The growth was 94.3% in assay [13]; 83.1% in assay [14]; 94.8% in assay [15]; 98% in assay [16]; 98.8% in assay [17]; 99.8% in assay [18]. Further, in assay [19], the growth is 97.5%.
